Test results: PubChem BioAssay (Tox21)
The source made the active and inactive calls. Calls come from the whole dose curve; as a rule, active = well fitted activation curve with a large enough effect in the repeat runs; inconclusive = weak or mixed curves; inactive = flat fitted curve, though single readings scatter.

Assay: Caspase-3/7 induction in CHO-K1 cells by small molecules, qHTS assay (AID 1346980); note: nearly all actives have a fitted effect of over 15% in size
Conditions: CHO-K1 caspase-3/7 induction, Caspase-Glo luminescence, 17 h; series mostly up to 92.4 µM; caspase-3/7 activation: at the top concentration
Excerpt: National Center for Advancing Translational Sciences [NCATS]
NIH Chemical Genomics Center [NCGC]
U.S. Environmental Protection Agency [EPA]
National Institutes of Environmental Health Sciences [NIEHS]
National Toxicology Program [NTP]
Apoptosis is a process of programmed cell death and plays a central role in the development of multicellular organisms. It is a highly regulated process and induces cell death by activating caspases, which are the members of cysteine aspartic acid-specific protease (caspase) family. Caspases involved in apoptosis are classified by their mechanism of action as initiator caspases (caspase-2, -8, -9 and -10) and executioner caspases (caspase-3, -6, and -7). Inhibition of apoptosis results in number of cancers, autoimmune diseases, inflammatory diseases and viral infection. To identify small molecule compounds that induce apoptosis, a homogeneous, luminescent Caspase-Glo 3/7 assay was used. Wild type CHO-K1 cells were used to screen Tox21 libraries for identifying caspase-3/7 activity inducers.
CHO-K1 cells were dispensed at 1,500 per well in 5uL of culture medium into white solid bottom 1536-well plates (Corning Life Sciences, Corning, NY) using a Multidrop Combi (Thermo Scientific, Waltham, MA) dispenser. The assay plates were incubated at 37 C and 5% CO2 for 5hr, and then 23nL of compounds dissolved in DMSO and positive control were transferred using a Pintool station (Wako, San Diego, CA). The assay plates were incubated at 37C and 5% CO2 for 17hr. For caspase-3/7 activity read, 4uL of Caspase-Glo 3/7 reagent (Promega Corporation, Madison, WI) was added to each well of the assay plates using Flying Reagent Dispenser (FRD, Aurora Discovery, San Diego, CA) and incubated the assay plates at room temperature for 30min. The luminescence signal was quantified using a ViewLux plate reader (Perkin Elmer, Shelton, CT).
% is set by controls: 0 for no effect and ±100 for the full control effect.

Compound | caspase-3/7 activation
O=C(Nc1ccccc1)c1ccccc1O | -6.21% (inactive)
CCOC(=O)c1cccnc1 | 0.268% [at 42.5 µM] (inactive)
C/C(=C(\CCOP(=O)(O)O)SC(=O)c1ccccc1)N(C=O)Cc1cnc(C)nc1N | -0.786% [at 8.39 µM] (inactive)
Clc1ccc2c(c1)CCc1cccnc1C2=C1CCNCC1 | 0.102% [at 42.5 µM] (inactive)
CC(C)CC(=O)C1C(=O)c2ccccc2C1=O | -3.48% (inactive)
CCOC(=O)C(=O)CCc1ccccc1 | 0.429% [at 42.5 µM] (inactive)
CCCC(=O)Nc1ccc(O)c(C(C)=O)c1 | -0.0009% [at 42.5 µM] (inactive)
CCCCCCCCCCCc1ccccc1 | -0.621% (inactive)
CC(C)(C)OCC1CO1 (stereo not given) | -1.1% (inactive)
C[C@@H]1C[C@H]2O[C@@]3(O[C@@H]2C(C)(C)O)[C@H](O)[C@@]2(C)[C@@H]4CC[C@H]5C(C)(C)[C@@H](O[C@@H]6OC[C@@H](O)[C@H](O)[C@H]6O)CC[C@@]56C[C@@]46CC[C@]2(C)[C@@H]13 | -0.276% [at 42.5 µM] (inactive)
CCCOC(C(=O)OC1CCN(C)CC1)(c1ccccc1)c1ccccc1 | -1.11% [at 42.5 µM] (inactive)
CCCCNc1ccc(C(=O)OCCOCCOCCOCCOCCOCCOCCOCCOCCOC)cc1 | -2.19% [at 42.5 µM] (inactive)
O=C(O)CC(=O)C(=O)O | -2.12% (inactive)
Cc1ccccc1S(=O)(=O)O | -1.48% (inactive)
CO[C@@H]1[C@H](OC(=O)/C=C/C=C/C=C/C=C/C(=O)O)CC[C@]2(CO2)[C@H]1[C@@]1(C)O[C@@H]1CC=C(C)C | 10% (inactive)
C[N+](C)(C)CCOC(=O)CCC(=O)OCC[N+](C)(C)C | -0.171% [at 42.5 µM] (inactive)
COS(=O)(=O)C(F)(F)F | -0.378% (inactive)
COc1ccc(C(=O)c2ccc(OC)cc2O)c(O)c1 | -1.67% (inactive)
CCCCCCCCCCCC(=O)OC[C@@H](O)[C@H]1OC[C@H](OCCO)[C@H]1OCCO | -0.638% (inactive)
CC[N+](C)(CC)CCOC(=O)C(O)(c1ccccc1)C1CCCCC1 (stereo not given) | 0.323% [at 42.5 µM] (inactive)

Compound | caspase-3/7 activation
CN1Cc2cc(C(=O)N3CCC(C4CCNCC4)CC3)ccc2NC(CC(=O)O)C1=O (stereo not given) | 2% [at 42.5 µM] (inactive)
S=C([S-])NCCNC(=S)[S-].[Mn+2] | 0.0525% (inactive)
O=CC1CC=CCC1 (stereo not given) | -1.16% (inactive)
OC[C@H]1O[C@@H](OCCc2ccc(O)cc2)[C@H](O)[C@@H](O)[C@@H]1O | -0.574% [at 42.5 µM] (inactive)
CCN(CC)c1ccc(C(=C2C=CC(=[N+](CC)CC)C=C2)c2cc(S(=O)(=O)O)ccc2S(=O)(=O)[O-])cc1 | -5.2% [at 42.5 µM] (inactive)
c1cc(CCCc2ccncc2)ccn1 | -1.11% (inactive)
CC(C)=CCC/C(C)=C/CC/C(C)=C/CO | 2.54% (inactive)
CN(C)CCN(Cc1ccc(Cl)cc1)c1ccccn1 | -0.203% [at 42.5 µM] (inactive)
CN(C)CCOC(c1ccccc1)c1ccc(Br)cc1 (stereo not given) | 0.166% [at 42.5 µM] (inactive)
O=C(NCC1CN(c2ccc(N3CCOCC3=O)cc2)C(=O)O1)c1ccc(Cl)s1 (stereo not given) | -1.55% [at 42.5 µM] (inactive)
CN1CCC(=C2c3ccccc3Sc3ccccc32)CC1 | 0.203% [at 42.5 µM] (inactive)
CN1CCN(C(c2ccccc2)c2ccccc2)CC1 | -1.57% [at 42.5 µM] (inactive)
CC(C)(C)Cl | -0.0552% (inactive)
Cc1[nH]c(C)c(Cl)c(=O)c1Cl | -0.964% [at 19 µM] (inactive)
C=C(C)C(=O)OCCO | -0.952% (inactive)
C=CCOc1ccccc1OCC(O)CNC(C)C (stereo not given) | -1.15% [at 42.5 µM] (inactive)
O=C(NCCO[N+](=O)[O-])c1cccnc1 | -0.804% [at 42.5 µM] (inactive)
Cc1ncc(CO)c(C=O)c1O | -0.0467% [at 42.5 µM] (inactive)
O=C1CCC(=O)O1 | 1.63% (inactive)
Cc1cccc(C)c1NC(=O)CN(CC(=O)O)CC(=O)O | -0.199% [at 42.5 µM] (inactive)
